Source: PubChem BioAssay (NCATS)
Inconclusive results are not listed. Calls of active or inactive are those of the source. The call rests on the fitted dose curve; in most records, active means well fitted curve in the direction sought with a large enough effect; inconclusive means small, poorly fitted or top-dose-only effect, or another doubt; inactive means no such curve, though single readings can be large; an effect the other way counts as inactive or inconclusive.

Key:
[1] = Quantitative High-Throughput drug screen in 47 multiple myeloma cell lines against the NCATS MIPE library collection: KMM1_JCRB cell viability assay (AID 1918960); further: nearly all actives have a fitted effect of over 30% in size
Method in brief: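 Viability screen: myeloma cells (500/well) incubated 48 h at 37 °C, humidified 5% CO2, with pinned library compounds; CellTiter-Glo added, luminescence read; DMSO wells set 100%, medium-only wells 0%.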

[2] = Quantitative High-Throughput drug screen in 47 multiple myeloma cell lines against the NCATS MIPE library collection: JJN3_DSMZ cell viability assay (AID 1918966; further: nearly all actives have a fitted effect of over 50% in size)
Method in brief: (§1)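 Luminescent ATP measurement with CellTiter-Glo gives viability, scaled between DMSO-only wells (100%) and media-only wells (0%). Cells, 500 per well, faced library compounds for 48 hours at 37C.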

[3] = Quantitative High-Throughput drug screen in 47 multiple myeloma cell lines against the NCATS MIPE library collection: Karpas25_ECACC cell viability assay (AID 1918968; further: nearly all actives have a fitted effect of over 35% in size)
Method in brief: as §1

[4] = Quantitative High-Throughput drug screen in 47 multiple myeloma cell lines against the NCATS MIPE library collection: KMS12BM_JCRB cell viability assay (AID 1918971); further: nearly all actives have a fitted effect of over 35% in size
Method in brief: as §1

[5] = Quantitative High-Throughput drug screen in 47 multiple myeloma cell lines against the NCATS MIPE library collection: KMS12PE_JCRB cell viability assay (AID 1918972); further: nearly all actives have a fitted effect of over 30% in size
Method in brief: (§2)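 CellTiter-Glo ATP luminescence gave viability after 48 h compound treatment at 37C of 500 multiple myeloma cells per well. Normalisation used DMSO-only wells as 100% and media-only wells as 0% viability; primary qHTS of approved and investigational drugs.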

[6] = Quantitative High-Throughput drug screen in 47 multiple myeloma cell lines against the NCATS MIPE library collection: KMS20_JCRB cell viability assay (AID 1918973); further: nearly all actives have a fitted effect of over 45% in size
Method in brief: as §1

[7] = Quantitative High-Throughput drug screen in 47 multiple myeloma cell lines against the NCATS MIPE library collection: MMM1_PLB cell viability assay (AID 1918976); further: nearly all actives have a fitted effect of over 35% in size
Method in brief: (§3)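 ATP-based CellTiter-Glo luminescence after 48 h drug exposure (37 °C, 5% CO2) of 500 myeloma cells per well. DMSO-only wells set 100% viability, media-only wells 0%; MIPE 4.0 library added by pin tool.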

[8] = Quantitative High-Throughput drug screen in 47 multiple myeloma cell lines against the NCATS MIPE library collection: NCIH929_DSMZ cell viability assay (AID 1918978); further: nearly all actives have a fitted effect of over 35% in size
Method in brief: as §3

[9] = Quantitative High-Throughput drug screen in 47 multiple myeloma cell lines against the NCATS MIPE library collection: OCIMY1_PLB cell viability assay (AID 1918979); further: nearly all actives have a fitted effect of over 35% in size
Method in brief: as §3

[10] = Quantitative High-Throughput drug screen in 47 multiple myeloma cell lines against the NCATS MIPE library collection: MM1S_ATCC cell viability assay (AID 1918980); further: nearly all actives have a fitted effect of over 45% in size
Method in brief: as §3

[11] = Quantitative High-Throughput drug screen in 47 multiple myeloma cell lines against the NCATS MIPE library collection: Karpas417_ECACC cell viability assay (AID 1918961); settings: Karpas417 myeloma viability, CellTiter-Glo ATP luminescence, 48 h; viability (% of DMSO): at 45.8 µM (top of the series)
Method in brief: as §2

[12] = Quantitative High-Throughput drug screen in 47 multiple myeloma cell lines against the NCATS MIPE library collection: KHM11_PLB cell viability assay (AID 1918962); further: nearly all actives have a fitted effect of over 35% in size
Method in brief: (§4)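 Myeloma cells (500 per well) were exposed to MIPE 4.0 compounds by pin transfer and incubated 48 hours at 37C, 5% CO2. Viability was read as ATP by CellTiter-Glo luminescence, normalised to DMSO (100%) and media-only (0%) wells.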

[13] = Quantitative High-Throughput drug screen in 47 multiple myeloma cell lines against the NCATS MIPE library collection: JIM3_ECACC cell viability assay (AID 1918963; further: nearly all actives have a fitted effect of over 35% in size)
Method in brief: as §4

[14] = Quantitative High-Throughput drug screen in 47 multiple myeloma cell lines against the NCATS MIPE library collection: JIM1_ECACC cell viability assay (AID 1918964)
Method in brief: as §1

[15] = Quantitative High-Throughput drug screen in 47 multiple myeloma cell lines against the NCATS MIPE library collection: INA6_PLB cell viability assay (AID 1918965; further: nearly all actives have a fitted effect of over 55% in size)
Method in brief: as §2

[16] = Quantitative High-Throughput drug screen in 47 multiple myeloma cell lines against the NCATS MIPE library collection: H1112_PLB cell viability assay (AID 1918967; further: nearly all actives have a fitted effect of over 30% in size)
Method in brief: as §1

[17] = Quantitative High-Throughput drug screen in 47 multiple myeloma cell lines against the NCATS MIPE library collection: KMS27_JCRB cell viability assay (AID 1918970); further: nearly all actives have a fitted effect of over 30% in size
Method in brief: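 KMS27_JCRB myeloma cells, 500 per well, exposed 48 h at 37 C, 5% CO2 to MIPE 4.0 compounds. Viability from ATP by CellTiter-Glo luminescence, normalized to DMSO (100%) and medium-only (0%) wells.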

[18] = Quantitative High-Throughput drug screen in 47 multiple myeloma cell lines against the NCATS MIPE library collection: KMS21BM_JCRB cell viability assay (AID 1918974); settings: ATP luminescence, 48 h; viability: at 45.8 µM (top of the series)
Method in brief: as §1

[19] = Quantitative High-Throughput drug screen in 47 multiple myeloma cell lines against the NCATS MIPE library collection: KMS26_JCRB cell viability assay (AID 1918975); further: nearly all actives have a fitted effect of over 45% in size
Method in brief: as §1

[20] = Quantitative High-Throughput drug screen in 47 multiple myeloma cell lines against the NCATS MIPE library collection: MOLP8_DSMZ cell viability assay (AID 1918977); further: nearly all actives have a fitted effect of over 45% in size
Method in brief: as §3
Potency means the concentration at half of the fitted maximal effect.

SMILES	Potency [1]	Potency [2]	Potency [3]	Potency [4]	Potency [5]	Potency [6]	Potency [7]	Potency [8]	Potency [9]	Potency [10]	Potency [11]	Potency [12]	Potency [13]	Potency [14]	Potency [15]	Potency [16]	Potency [17]	Potency [18]	Potency [19]	Potency [20]
C[C@]12Cc3cn[nH]c3C[C@@H]1CC[C@@H]1[C@H]2CC[C@@]2(C)[C@H]1CC[C@]2(C)O	inactive	14.8 µM (active)	inactive	16.6 µM (active)	inactive	inactive	23.5 µM (active)	inactive	inactive	inactive										
O=c1[nH]c2ccccc2n1C1CCN(Cc2ccc(-c3[nH]c4cc5ncnc5cc4nc3-c3ccccc3)cc2)CC1		29.6 µM (active)	8.33 µM (active)	20.9 µM (active)	10.5 µM (active)	2.35 µM (active)	14.8 µM (active)	0.662 µM (active)	18.7 µM (active)	18.7 µM (active)	1.48 µM (active)	inactive	5.9 µM (active)	4.69 µM (active)	1.48 µM (active)	0.833 µM (active)	18.7 µM (active)	16.6 µM (active)	23.5 µM (active)	
Cc1c(N)nc([C@H](CC(N)=O)NC[C@@H](N)C(N)=O)nc1C(=O)N[C@H](C(=O)N[C@@H](C)[C@H](O)[C@@H](C)C(=O)N[C@@H](C(=O)NCCc1nc(-c2nc(C(=O)NCCC[S+](C)C)cs2)cs1)[C@@H](C)O)C(O[C@H]1O[C@H](CO)[C@H](O)[C@@H](O)[C@@H]1O[C@H]1O[C@H](CO)[C@@H](O)[C@H](OC(N)=O)[C@H]1O)c1cnc[nH]1 (some centres not stated)	0.418 µM (active)					0.935 µM (active)			13.2 µM (active)	20.9 µM (active)						5.9 µM (active)	0.296 µM (active)			
C[C@@H]1O[C@@H](O[C@@H]2C=C3CC[C@@H]4[C@@H](CC[C@]5(C)[C@H](c6ccc(=O)oc6)CC[C@@]45O)[C@@]3(C)CC2)[C@H](O)[C@H](O)[C@H]1O		0.0469 µM (active)	0.0235 µM (active)	0.0187 µM (active)	0.0074 µM (active)	0.0187 µM (active)	0.0264 µM (active)	0.0469 µM (active)	0.0166 µM (active)	0.0296 µM (active)	0.0148 µM (active)	0.0296 µM (active)	0.0296 µM (active)	0.0132 µM (active)	0.0264 µM (active)	0.0418 µM (active)	0.0083 µM (active)	0.0264 µM (active)	0.0418 µM (active)	0.0296 µM (active)
C[C@](O)(COc1ccc(C#N)cc1)C(=O)Nc1ccc(C#N)c(C(F)(F)F)c1		inactive	18.7 µM (active)						inactive		23.5 µM (active)									
Oc1ccc2c3c1O[C@H]1c4[nH]c5c(c4C[C@@]4(O)[C@@H](C2)N(CC2CC2)CC[C@]314)C[C@@]1(O)[C@H]2Cc3ccc(O)c4c3[C@@]1(CCN2CC1CC1)[C@H]5O4			inactive		inactive			inactive		inactive			inactive	inactive	inactive		inactive		inactive	inactive
CCNC(=O)CC1N=C(c2ccc(Cl)cc2)c2cc(OC)ccc2-n2c(C)nnc21 (configuration not stated)				16.6 µM (active)	13.2 µM (active)		16.6 µM (active)	10.5 µM (active)	18.7 µM (active)	11.8 µM (active)	4.18 µM (active)							5.9 µM (active)	5.9 µM (active)	
N#C[C@H](O[C@@H]1O[C@H](CO[C@@H]2O[C@H](CO)[C@H](O)[C@H](O)[C@H]2O)[C@H](O)[C@H](O)[C@H]1O)c1ccccc1		18.7 µM (active)	18.7 µM (active)	20.9 µM (active)	7.43 µM (active)	18.7 µM (active)	23.5 µM (active)	23.5 µM (active)	20.9 µM (active)				20.9 µM (active)		13.2 µM (active)		6.62 µM (active)		20.9 µM (active)	
COc1ccc(N(C(=O)Oc2c(C)cccc2C)c2ccnc(Nc3ccc(N4CCN(C)CC4)cc3)n2)c(OC)c1	2.96 µM (active)	18.7 µM (active)	2.64 µM (active)	1.48 µM (active)			3.72 µM (active)		inactive	4.69 µM (active)					1.48 µM (active)		2.96 µM (active)	0.235 µM (active)	1.48 µM (active)	3.72 µM (active)
C[C@H]1CCCC=CC2C[C@H](O)C[C@@H]2[C@H](O)C=CC(=O)O1 (some centres not stated)		inactive	inactive	inactive		inactive		inactive	inactive	inactive	inactive	inactive	inactive			inactive	0.001 µM (active)		inactive	inactive
CC(C)[C@H]1C(=O)N[C@H](CO)Cc2c[nH]c3cccc(c23)N1C	inactive						inactive	inactive	inactive							inactive		inactive	inactive	0.166 µM (active)
COC1=C[C@@H]2[C@@H]3Cc4ccc(OC)c(O)c4[C@]2(CCN3C)CC1=O			2.96 µM (active)			1.66 µM (active)		1.66 µM (active)		1.66 µM (active)	10.5 µM (active)		9.35 µM (active)		8.33 µM (active)					inactive
C=C1C[C@H]2[C@H]3CCC(=O)[C@@]3(C)CC[C@@H]2[C@@]2(C)C=CC(=O)C=C12		14.8 µM (active)	16.6 µM (active)	20.9 µM (active)	29.6 µM (active)		6.62 µM (active)								20.9 µM (active)		18.7 µM (active)	14.8 µM (active)		
C#C[C@]1(O)C=C[C@@H]2[C@@H]3CCC4=CC(=O)CC[C@@H]4[C@H]3CC[C@@]21CC			inactive			inactive		inactive	inactive	inactive			inactive			inactive			inactive	inactive
